Reference: PubChem BioAssay (NCI)
The panel holds about 83,000 compounds, 20% with a hit somewhere; the sample as a whole holds those more often.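 48-hour exposure, single concentration, 96-well plates; percent growth endpoint where 0 means no net growth. Active: below 10.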 Activity calls are given as the source filed them.

Tested on: NCI-H522 lung
Assay: NCI-60 one-dose screen, 48 h (100 = growth as untreated, 0 = no growth, -100 = all killed)
Settings: 10 µM unless noted

SMILES | growth
COc1cc2c(cc1-c1c(C)noc1C)ncc1nc(C3CCOCC3)n([C@@H](C)COC(F)F)c12 | 33.9% (inactive)
Cc1[nH]c(-c2cc(N)ccc2Cl)c2c1C(=O)CCCC2 | 16.2% (inactive)
O=S(=O)(Nc1ccc(Br)c(Cl)c1)c1ccc(-c2cnc(C3CC3)o2)cc1 | -17.7% (active)
C=CC(=O)Nc1cccc(-c2nc(SC)nc(NCCN3CCOCC3)c2C#N)c1 | 76% (inactive)

Tested on: A549/ATCC NSCLC
Assay: as above
Settings: 10 µM unless noted

SMILES | growth
Cc1ccc(-c2onc3c(=O)[nH]nc(-c4ccccc4)c23)cc1 | 31.5% (inactive)
O=C1CSC(=S)N1CCc1ccc(O)cc1 | 96.7% (inactive)
CNC(=O)c1cc(Oc2ccc(NC(=O)Nc3ccc(Cl)c(OC(F)(F)F)c3)c(F)c2)ccn1 | 24.7% (inactive)
N#C/C(=C\c1ccc(-c2ccc(Cl)c(Cl)c2)o1)c1nc(-c2ccco2)cs1 | 113% (inactive)
O=S(=O)(Nc1ccc(OC(F)F)cc1)c1ccc(-c2cnc(C3CC3)o2)cc1 | 60.4% (inactive)
O=C1Nc2cc(-c3ccc(O)cc3)ccc2/C1=C/c1ccc[nH]1 | 9.14% (active)
CON1C(=O)CC[C@]2(C)[C@H]3CC[C@@H]4C([C@@]5(C)CCC(=O)O5)CC[C@@]4(C)[C@]3(C)CC[C@H]2C1(C)C (stereo not given in full) | 102% (inactive)
Cn1cc(C(=O)c2nc(-c3c[nH]c4ccc(Br)cc34)no2)c2cc(F)ccc21 | 104% (inactive)
COc1ccc(-n2nc(C)c3c(Nc4ccc(NC(=O)Nc5cccc(C(F)(F)F)c5)cc4)ncnc32)cc1 | -19.2% (active)
CC(C)C1=C[C@@]23CC[C@@H]4[C@](C)(CCC[C@@]4(C)C(=O)N4CCCNCC4)[C@H]2C[C@@H]1[C@H]1C(=O)CCC(=O)[C@H]13 | 101% (inactive)
C#CCOc1ccc2ncnc(N3CCC(NC(=O)CCl)CC3)c2c1 | 75.7% [8.25 µM] (inactive)
Cc1ccc(NC(=O)/C=C/c2ccccc2)c(C(N)=O)c1 | 25.7% (inactive)
COc1ccc(/C=C\c2cc(OC)c(OC)c(OC)c2)cc1OC(=O)c1cccc(Cn2cc(CCOC(=O)[C@H](N)Cc3cn(C)c4ccccc34)nn2)c1 | 19.7% (inactive)
O=C1c2ccccc2C(=O)c2c1ccc1[nH]c(-c3cccs3)nc21 | 66.7% (inactive)
CN1CCN(Cc2ccc(NC(=O)c3cncc(C#Cc4cncn5ccnc45)c3)cc2C(F)(F)F)CC1 | 74% (inactive)
CC(C)(C)c1cc(/C=N\NC(=O)/C=C/C=C/c2ccc3c(c2)OCO3)c(O)c(C(C)(C)C)c1 | 87.5% (inactive)

SMILES | growth
CCCc1cc(=O)n2c(C(=O)Nc3ccc(F)cc3)c(C(=O)Nc3ccc(F)cc3)sc2n1 | 34.1% [30 µM] (inactive)
O=C(O)COc1ccc(Cl)cc1C1CCCCC1 | 93.2% (inactive)
NC(=O)c1cc(Br)ccc1NC(=O)/C=C/c1ccccc1 | 33.2% (inactive)
Cc1nn(-c2ccc(F)cc2)c2ncnc(Oc3ccc(NC(=O)Nc4ccc(Cl)c(C(F)(F)F)c4)cc3)c12 | 96.2% (inactive)
CSc1nc(-c2cccc(NC(=O)CCl)c2)c(C#N)c(=O)n1C | 86.3% (inactive)
CCCCN(CCCC)CCCn1c(-c2ccccc2)ccc1-c1ccccc1 | 76% (inactive)
Cc1c(/C=C/[N+](=O)[O-])ccc2c1[nH]c1ccccc12 | 87.8% (inactive)
c1ccc(Cn2cc(-c3nc4ccccc4s3)c3cccnc32)cc1 | 104% (inactive)
O=C(N/N=C/c1c[nH]c2ccccc12)c1cc(-c2ccccc2)on1 | 96.7% (inactive)
CCCn1c(=O)[nH]c(N)c([C@H]2c3ccccc3Oc3[nH]c(=O)n(CCC)c(=O)c32)c1=O | 84.8% (inactive)
CC(=O)O[C@H]1[C@@H]2OC(=O)C(CSc3ccccc3)[C@@H]2C[C@H]2O[C@]2(C)CC/C=C(\C)CCC[C@@H]1C (stereo not given in full) | 21.2% (inactive)
O=C1Nc2ccc(Br)cc2C12Oc1ccccc1C1CC(c3ccc(F)cc3)=NN12 (stereo not given) | 91% (inactive)
C=C1c2nc3ccccc3n2C=C(c2cccc(Cl)c2)N1Cc1ccc(OC)cc1 | 14.3% (inactive)
C#CC(F)(F)[C@]1(O)CC[C@H]2[C@@H]3CCC4=CC(=O)CCC4=C3[C@@H](c3ccc(C(C)=O)cc3)C[C@@]21C | 73.4% (inactive)
CC(=O)O[C@H]1CC[C@]2(C)[C@H]3CC=C4[C@@H]5CC(C)(C)CC[C@]5(C(=O)NCCNCCNCCN)CC[C@@]4(C)[C@]3(C)CC[C@H]2C1(C)C | 43% (inactive)
